Experimental data published in PubChem BioAssay (Tox21).
Inconclusive results are not listed. Entries that show only a call come without a potency. The source made the active and inactive calls. Calls follow the shape of the dose curve; as a rule, active = well fitted cell-killing curve with a large enough effect in the repeat runs; inconclusive = weak or mixed curves, or effect the other way; inactive = flat fitted curve, though single readings scatter.

Assay: qHTS assay to identify small molecule antagonists of the constitutive androstane receptor (CAR) signaling pathway - cell viability counter screen (AID 1224837); also: nearly all actives have a fitted effect of over 45% in size
Details: HepG2-CYP2B6-hCAR viability, CellTiter-Fluor, 23 h, co-treated with 50 nM CITCO; series mostly up to 92.4 µM
Source text: National Center for Advancing Translational Sciences [NCATS]
NIH Chemical Genomics Center [NCGC]
U.S. Environmental Protection Agency [EPA]
National Institutes of Environmental Health Sciences [NIEHS]
National Toxicology Program [NTP]
U.S. Food and Drug Administration [FDA]
The constitutive androstane receptor (CAR) is a nuclear receptor which regulates multiple drug metabolizing enzymes (DMEs) and transporters. Activating CAR will generally increase the transcription and subsequent translation of CYP2B6 and CYP3A4. These two DMEs represent about 50% of the drug metabolizing potential in the body. When CAR is deactivated, the metabolizing potential in the body will decrease, subsequently increasing the toxicity in the body or lowering the therapeutic potential of a pro-drug. Recently, there have also been studies performed indicating CARs role in energy metabolism and cancer therapy. Therefore, inhibiting CARs activity could have a potential effect on diabetes and cancer. Identifying environmental toxins and compounds which modulate CAR, through the use of the Tox21 10K compound collection, will be an important step in determining the toxicity and potential therapeutic effects these factors will have on the human body. To differentiate true CAR antagonists from cytotoxic substances, the assay is multiplexed with a cell viability assay.
Tox21 Assay Protocol Summary:
A double-stable (hCAR and CYP2B6-2.2kb) transfected cell line, derived from human hepatoma (HepG2) cells, was utilized for the duration of the quantitative high-throughput screens. The HepG2-CYP2B6-hCAR cells were dispensed at 2500 cells/4 uL/well in 1536-well white solid bottom plates using a Multidrop Combi. After the assay plates were incubated at 37 C/5% CO2 for 4 hrs, 23 nL of compounds at 15 concentrations (from 5-48 columns) or positive control (from 1 to 4 columns) were transferred to the assay plates using a Pintool station. One uL of CITCO (final concentration = 50 nM) was added, using a Flying Reagent Dispenser, inside each well. After a 23 hr incubation period at 37 C/5% CO2, 1 uL of CellTiter-Fluor reagent was added into each well of the assay plates using a Flying Reagent Dispenser. The fluorescence intensity in the plates was then measured using a ViewLux plate reader.

Row | Compound | Potency | activity change, negative = cytotoxicity
1 | C[Si](C)(CCCN)O[Si](C)(C)CCCN | inactive | 
2 | CCCCOC(=O)CCCCCCCC(=O)OCCCC | inactive | 
3 | CC(C)O.CC(C)O.CCOC(=O)/C=C(\C)O.CCOC(=O)/C=C(\C)O.[Ti] | inactive | 
4 | Nc1ccc([N+](=O)[O-])c(C(F)(F)F)c1 | inactive | 
5 | CCc1c(C(=O)NN2CCCCC2)nn(-c2ccc(Cl)cc2Cl)c1-c1ccc(Br)cc1 | inactive | 
6 | Cc1ccccc1S(=O)(=O)O | inactive | 
7 | CCN(CC)CCNC(=O)c1cc(Br)c(N)cc1OC | inactive | 
8 | CCOC(=O)C(O)c1ccccc1 (stereo not given) | inactive | 
9 | CCCCC/C=C\C/C=C\CCCCCCCC(=O)NC(C)c1ccccc1 (stereo not given) | inactive | 
10 | COCC(C)OC(C)=O (stereo not given) | inactive | 
11 | COc1ccc(-c2nc3ccc(C4=NNC(=O)CC4C)cc3[nH]2)cc1 (stereo not given) | inactive | 
12 | O=C1[C@H]2CCCC[C@H]2C(=O)N1CCCCN1CCN(c2nsc3ccccc23)CC1 | inactive | 
13 | O=C(OCCc1ccccc1)c1ccccc1 | inactive | 
14 | COc1ccc(C(=O)c2ccc(OC)cc2O)c(O)c1 | inactive | 
15 | ClCCOCCOCCCl | inactive | 
16 | CCCCCCCCCCCc1ccccc1 | inactive | 
17 | COc1ccc(C)cc1[N+](=O)[O-] | inactive | 
18 | CCOC(=O)C1=C[C@]2(CC)CCCN3CCc4c(n1c1ccccc41)[C@@H]32 | inactive | 
19 | C/C=C/C(=O)CC |  | 0.0894% [at 19 µM] (inactive)
20 | O=C(NCCO[N+](=O)[O-])c1cccnc1 | inactive | 

Row | Compound | Potency | activity change, negative = cytotoxicity
21 | OCCNCc1ccccc1 | inactive | 
22 | CCCCCCCCCCO[C@@H]1O[C@H](CO)[C@@H](O)[C@H](O)[C@H]1O | inactive | 
23 | CCC(Cl)CCC(Cl)C(Cl)CC(Cl)C(Cl)C(Cl)CCl (stereo not given) | inactive | 
24 | NC(=O)C(c1ccccc1)(c1ccccc1)[C@@H]1CCN(CCc2ccc3c(c2)CCO3)C1 | inactive | 
25 | CN(C)CCN(Cc1ccsc1)c1ccccn1 | inactive | 
26 | C=CC1CC2C=CC1C2 (stereo not given) | inactive | 
27 | C=CCOc1ccccc1OCC(O)CNC(C)C (stereo not given) | inactive | 
28 | Cc1cccc(C)c1NC(=O)CN(CC(=O)O)CC(=O)O | inactive | 
29 | O=CC1CC=CCC1 (stereo not given) | inactive | 
30 | CN1C[C@H]2c3ccccc3Oc3ccc(Cl)cc3[C@@H]2C1 | inactive | 
31 | C=C(C)C(=O)OCCOCC | inactive | 
32 | CCCn1cnc2c1c(=O)n(CCCCC(C)=O)c(=O)n2C | inactive | 
33 | O=C1CCCCCCCCCCCC(=O)OCCO1 | inactive | 
34 | CC(C)(O)c1ccc(CNC(=O)c2cccnc2Oc2ccc(F)cc2)cc1 | inactive | 
35 | CNC(=O)CN(CCN(CCN(CC(=O)[O-])CC(=O)NC)CC(=O)[O-])CC(=O)[O-].O.[Gd+3] | inactive | 
36 | CCO[Si](CCCCl)(OCC)OCC | inactive | 
37 | CCCCCCc1ccc(-c2ccc(C#N)cc2)cc1 | inactive | 
38 | COc1ccc(C(=O)N2CCN(CC(=O)N3CCOCC3)CC2)cc1 | inactive | 
39 | CC1=CC=C(C(C)C)CC1 | inactive | 
40 | CN(C)CCOC(c1ccccc1)c1ccc(Br)cc1 (stereo not given) | inactive | 
